# Source: PubChem
# In the library only some 0.56% were active in any assay of this set; here they are far more common.
# PvdQ acylase – P. aeruginosa PvdQ acylase inhibition | purified PvdQ acylase, fluorescence plate reader | inhibition, % at 10 µM | actives 0.063% (n = 340,000) | AID 488965; in the data active means inhibition above about 30%, passing the limit was not always enough; inconclusive means no clear call, values can overlap the other calls
# ERp5 block – inhibitors of human ERp5. inhibition, % at 9.99 µM. actives 0.05% (n = 350,000). ERp5 insulin aggregation, absorbance 650 nm, 90 min. AID 651711;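 active means mean replicate inhibition above about 25%, with every replicate also reaching it, limit read from the data, passing the limit was not always enough; inconclusive means only one of those two criteria met; inactive means neither criterion met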
# Target sequence (Q15084 whole entry, looked up): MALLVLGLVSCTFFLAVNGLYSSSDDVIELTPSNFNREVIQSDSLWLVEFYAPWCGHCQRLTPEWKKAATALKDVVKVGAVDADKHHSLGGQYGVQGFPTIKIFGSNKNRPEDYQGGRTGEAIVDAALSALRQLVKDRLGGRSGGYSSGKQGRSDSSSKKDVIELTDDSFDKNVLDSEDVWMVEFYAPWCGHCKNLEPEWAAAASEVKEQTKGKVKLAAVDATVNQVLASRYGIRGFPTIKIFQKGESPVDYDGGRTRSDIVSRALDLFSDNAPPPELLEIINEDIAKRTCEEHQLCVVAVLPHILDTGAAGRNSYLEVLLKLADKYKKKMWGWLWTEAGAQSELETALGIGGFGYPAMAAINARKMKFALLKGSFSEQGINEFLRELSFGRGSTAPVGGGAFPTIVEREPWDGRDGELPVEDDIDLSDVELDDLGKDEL
# Glyco luc inh – N-linked glycosylation inhibition; AID 588692; D54 ERlucT glycosylation luciferase reporter, 24 h; percent of 100 nM tunicamycin response; reporter increase, % at 12.5 µM; actives 0.23% (n = 360,000);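 active means mean luciferase reporter signal, scaled so untreated is 0 and the glycosylation-blocking control 100, at or above a set limit in every replicate; inconclusive means mean reaches the limit but not every replicate does; inactive means mean below the limit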;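 further: luciferase carries N-glycosylation sites so blocking glycosylation raises the light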
# Vif inh – inhibitors of HIV Vif | actives 0.35% (n = 340,000) | AID 602346 | HEK293T cells, Vif self-association by quenched fluorescence, imaging, 24 h | inhibition, % at 7.49 µM; in the data active means inhibition above about 50%, passing the limit was not always enough; inconclusive means no clear call, values can overlap the other calls; inactive means below about 31%
# PDI turbidity – blocks human protein disulfide isomerase activity. inhibition, % at 10 µM. AID 588391. PDI insulin aggregation turbidity, A650, 90 min. actives 0.052% (n = 350,000). P07237;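 active means mean inhibition across replicates of 30% or more, whatever share of single replicates reach that level; inconclusive means mean inhibition below 30% while every single replicate reaches 30%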
# Numbers stand for hits; . = inactive; ? = inconclusive; / = not tested or not shown.
SMILES,PvdQ acylase,ERp5 block,Glyco luc inh,Vif inh,PDI turbidity
CCN(CC)CCNc1ccc(CO)c2sc3ccccc3c(=O)c12,.,.,.,.,.
Cc1cc(NC(=O)c2c(F)c(F)c(F)c(F)c2F)no1,62.9,/,.,.,.
Cc1nn2c(COc3ccc(NC(=O)c4ccccc4Cl)cc3)nnc2c2ccccc12,.,/,.,98.6,.
O=c1c(O[C@@H]2O[C@H](CO)C(O)C2O)c(-c2ccc(O)c(O)c2)oc2cc(O)cc(O)c12 (stereo partly drawn),.,/,.,/,41.1
COc1ccc(-c2nc(CS(=O)CC(=O)NC3CCCCCC3)c(C)o2)cc1 (stereo not drawn),.,.,.,.,.
S=C(NCc1ccccc1Cl)Nc1ccccc1Cl,.,.,.,.,.
CCC(=O)N1c2ccccc2NC2=C(C(=O)CCC2)C1c1cccnc1 (stereo not drawn),.,/,.,.,.
CCNC(=S)Nc1ccc(N2CCCCC2)cc1,.,.,.,.,.
CNC(=O)C(=O)NCCN1CCN(C(=O)c2ccc([N+](=O)[O-])cc2)CC1,.,.,.,.,.
CCn1c(O)c(N=NC(=O)CNC(=O)Cc2ccccc2)c2ccccc21,.,.,.,.,.
CCOc1ccc(Nc2c3ccccc3nc3ccccc23)cc1,.,.,64,.,.
COc1ccc(C(=O)/C=C/c2ccc(OC)c(O)c2)c(F)c1,.,/,54.7,.,.
COC(=O)c1cc(OC)c(OC)cc1NC(=S)NC(=O)c1ccco1,.,.,40,.,.
CC(=O)N1CCC(=NNC(=O)c2cc3ccccc3cc2O)CC1,.,.,.,51,.
CC(=O)Nc1ccc(/C=C/C(=O)c2ccc3c(c2)OCCO3)cc1,.,.,?,56,.
CCOC(=O)C1=C(C)NC(C)=C(C(=O)OCC)C1C(=O)OCC(=O)N1CC(C)OC(C)C1 (stereo not drawn),.,.,.,.,.
COc1ccccc1C(C(=O)NC1CCCC1)N(C(=O)c1csnn1)C1CC1 (stereo not drawn),.,.,.,.,.
Cc1ccc(NC(=O)CN(C)C(=O)c2ccc(OCc3c(C)noc3C)cc2)cc1,.,.,.,.,.
O=C(c1ncn(Cc2ccccc2)c1C(=O)N1CCN(c2ccccc2)CC1)N1CCN(c2ccccc2)CC1,.,.,49.6,.,.
CCn1c(SCC(=O)c2ccc(O)c(O)c2)nnc1-c1ccccc1OC,.,/,.,/,.
Cc1cc(NC(=O)c2cc([N+](=O)[O-])ccc2Cl)no1,87.8,.,.,.,.
COc1ccc(C(C)NC(=O)c2ccc(Cl)cc2)cc1OC (stereo not drawn),.,/,.,.,.
CCOC(=O)C1=C(C)N(CCCC(=O)O)C(=O)NC1c1ccccc1 (stereo not drawn),.,.,.,.,.
Cc1ccc(N(Cc2ccc(C(=O)NN=C3CCN(C)CC3)cc2)S(C)(=O)=O)cc1C,.,/,.,64,.
[N-]=[N+]=N[C@@H](CCN1CC[C@H](NC(=O)OCc2ccccc2)CCC1=O)c1ccccc1,.,.,.,.,.
SMILES,PvdQ acylase,ERp5 block,Glyco luc inh,Vif inh,PDI turbidity
Cc1cc(NC(=O)c2ccc([N+](=O)[O-])cc2)no1,.,.,.,.,.
O=C(CNC(=O)c1ccco1)N=Nc1c(O)n(CCc2ccccc2)c2ccccc12,.,.,34,.,.
Cc1cccn2c(=O)c3cc(C(=O)NCc4ccco4)c(=N)n(CCc4ccccc4)c3nc12,.,.,53,.,.
COc1ccc(C#Cc2c(-c3ccsc3)oc3ccc(N4CCOCC4)cc23)cc1,.,.,.,.,.
COc1ccc(C2c3ccc(O)cc3Oc3ncn(Cc4ccco4)c(=N)c32)cc1OC (stereo not drawn),.,.,.,.,33
COCCN(C(=O)CCC(=O)Nc1nccs1)C(C(=O)NC(C)(C)C)c1ccc(C)cc1 (stereo not drawn),.,.,.,84,.
CC(C)CC1Nc2ccc(C(=O)NCCCN3CCOCC3)cc2NC1=O (stereo not drawn),.,.,.,.,.
Cc1ccc(S(=O)(=O)N(C)C[C@H]2Oc3c(NC(=O)c4ccncc4)cccc3C(=O)N([C@@H](C)CO)C[C@@H]2C)cc1,/,.,/,/,/
Cc1ccc(C(=O)/C=C\C(=O)c2ccc(C)cc2)cc1,.,.,.,.,.
CC(C)c1c(C(=O)Nc2ccccc2)c(-c2ccccc2)c(-c2ccc(F)cc2)n1CC[C@@H](O)C[C@@H](O)CC(=O)O,/,.,80.3,.,.
CC(C)Cc1nnc(NC(=O)c2cc(S(=O)(=O)N(C)C)ccc2N2CCCC2)s1,.,.,.,.,.
Cc1nc(Nc2nc(-c3ccccc3)cc(=O)[nH]2)nc2ccccc12,.,.,103,.,.
CCOc1ccc(Br)cc1C(=O)Nc1ccc(C(=O)NCC(C)C)cc1,.,/,115,.,.
C[C@H](CO)N1C[C@H](C)[C@@H](CN(C)Cc2ccc(C(=O)O)cc2)Oc2ccc(NS(=O)(=O)c3cccs3)cc2CC1=O,/,43,/,/,/
COc1ccc(/C=N/NC(=O)c2ccccc2OCc2ccccc2)c(OC)c1,.,.,.,.,.
COc1cccc(-c2nc(C(N)=O)c3[nH]c(=O)n(-c4cccc(Cl)c4)c3n2)c1OC,.,.,.,.,.
